PubChem BioAssay (Tox21)
Values joined by “and” are separate entries in the source; they are usually repeats but may differ in a detail not shown here. Equal values may be shown once. Records with an inconclusive call do not appear. A call without a number means that no potency is given here. The source holds several records for some structures; these can differ, active in one and inactive in another. Active and inactive are the calls of the source. Calls come from the whole dose curve; as a rule, active = well fitted activation curve with a large enough effect in the repeat runs; inconclusive = weak or mixed curves; inactive = flat fitted curve, though single readings scatter.
Potency is the fitted concentration of half-maximal effect.

Test: A CellTox Green Cytotoxicity Assay to monitor cytotoxicity in HepG2 cells - 40 hour (AID 1224879); note: nearly all actives have a fitted effect of over 40% in size
Settings: CellTox Green fluorescence; series mostly up to 76.8 µM
Source text: National Center for Advancing Translational Sciences [NCATS]
NIH Chemical Genomics Center [NCGC]
U.S. Environmental Protection Agency [EPA]
National Institutes of Environmental Health Sciences [NIEHS]
National Toxicology Program [NTP]
Cell-based models are critical for drug discovery. Determining the natural cytotoxic effects resulting from test compounds is an essential research activity. A CellTox Green Cytotoxicity Assay to monitor cytotoxicity in real time of continues cell culture during 40 hours of the compound treatment was used to screen Tox21 10K library compounds in HepG2 cells. CellTox Green Cytotoxicity Assay is a nonlytic, homogeneous, biofluorescent method to measure cytotoxicity in cell culture after experimental manipulation. The assay system uses a proprietary asymmetric cyanine dye that is excluded from viable cells but preferentially stains the dead cell's DNA. […] Viable cells produce no appreciable increases in fluorescence. Therefore, the fluorescence signal produced by the binding interaction with dead cell DNA is proportional to cytotoxicity.
The mixture of HepG2 cell suspension and reagents were dispensed at 600cells/6 ul/well in 1536-well tissue culture treated black solid bottom plates using a Multidrop dispenser. After the assay plates were incubated at a 37 C/5% CO2 incubator for 5 hours, 23 nL of compounds dissolved in DMSO, positive and negative controls was transferred to the assay plate by a pintool work station. The plates were incubated at 37 C for 40 hours. The fluorescence intensity were measured at 0h, 8h, 16h, 24h, 32h and 40h time points using ViewLux plate reader during compound treatment.
For `CCCCCCCCCCN`, the Potency was “inactive”. With `COc1ccc(N)c(C)c1` the Potency was “inactive”. With `CC(=O)OCc1ccco1` the Potency was “inactive”. In the case of `CCNc1ccccc1`, the Potency was “inactive”. For `O=[N+]([O-])c1ccc2nc[nH]c2c1`, the Potency was “inactive”. With `CC(=O)OC1CC(C)OC(C)O1` (stereo not given) the Potency was “inactive”. For `CC(=O)CCC=C(C)C`, the Potency was “inactive”. With `CC(=O)OCCOC(C)=O` the Potency was “inactive”. With `CCOC(=O)c1ccc(N)cc1` the Potency was “inactive”. With `O=C(O)CCCCCCCCC(=O)O` the Potency was “inactive”. With `C=C(C)CNCC` the Potency was “inactive”. For `CCCCCCCCCCO`, the Potency was “inactive”. With `CCCCCCC=O` the Potency was “inactive”. For `NC(=S)NNC(N)=S`, the Potency was “inactive”. In the case of `N[C@H](Cc1c[nH]c2ccccc12)C(=O)O`, the Potency was “inactive”. For `COc1cc(OC)c(C(=O)CCCN2CCCC2)c(OC)c1`, the Potency was “inactive”. For `Cc1ccc2ncccc2c1`, the Potency was “inactive”. In the case of `CCCCCCCCCCCCCCCC(=O)OC(C)C`, the Potency was “inactive”. With `C[C@]12CC[C@@H]3c4ccc(O)cc4CC[C@H]3[C@@H]1C[C@@H](O)[C@@H]2O` the Potency was “inactive”. In the case of `CCCCCCCO`, the Potency was “inactive”. For `CN(C)CCOC(=O)COc1ccc(Cl)cc1`, the Potency was “inactive”. With `CC(=O)Oc1ccc(C)cc1` the Potency was “inactive”. With `CC(=O)OCc1ccccc1` the Potency was “inactive”. In the case of `CC(C)(Oc1ccc(CCNC(=O)c2ccc(Cl)cc2)cc1)C(=O)O`, the Potency was “inactive”. For `COc1ccc(OC)cc1`, the Potency was “inactive”. For `CC(C)OC(=O)COc1ccc(Cl)cc1Cl`, the Potency was “inactive”. In the case of `CC(C)CC(C)O` (stereo not given), the Potency was “inactive”. With `COc1ccccc1OCC(O)CO` (stereo not given) the Potency was “inactive”. In the case of `C=CC[N+](C)(C)CC=C`, the Potency was “inactive”. In the case of `CCOC(=O)n1ccn(C)c1=S`, the Potency was “inactive”. With `CC1(C)NC(=O)NC1=O` the Potency was “inactive”. With `Brc1ccc(Br)c(Br)c1` the Potency was “inactive”. In the case of `CC(CCl)OP(=O)(OC(C)CCl)OC(C)CCl` (stereo not given), the Potency was “inactive”. In the case of `CC(C)CC(=O)CC(C)CC(C)C` (stereo not given), the Potency was “inactive”. For `CC(C)(C#N)c1cc(Cn2cncn2)cc(C(C)(C)C#N)c1`, the Potency was “inactive”. For `C[Si]1(C)O[Si](C)(C)O[Si](C)(C)O[Si](C)(C)O1`, the Potency was “inactive”. In the case of `CCCCC(C=O)CC` (stereo not given), the Potency was “inactive and 14.6 µM (active)”. In the case of `O=C(O)c1cc2ccccc2cc1O`, the Potency was “inactive”. In the case of `CNC(=O)Oc1ccc2c(c1)[C@]1(C)CCN(C)[C@@H]1N2C`, the Potency was “inactive”. For `O=C1CCCC1`, the Potency was “inactive”.
